In PubChem BioAssay AID2113 (National Center for Advancing Translational Sciences (NCATS), 2009):
Records with an inconclusive call do not appear. Where a call stands in place of a potency, no number is given. Calls of active or inactive are those of the source. Calls come from the whole dose curve; as a rule, active = well fitted curve in either direction with a large enough effect; inconclusive = small, poorly fitted or top-dose-only effect; inactive = no such curve, though single readings can be large or run the other way.

Target: Lysosomal alpha-glucosidase (Homo sapiens) (UniProt P10253)
Experiment: Confirmation of Inhibitors and Activators of Human alpha-Glucosidase From Spleen Homogenate;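 for potency: fluorescence of 4-methylumbelliferone released from a fluorogenic glucopyranoside substrate at pH 5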
Conditions: alpha-glucosidase enzyme activity; series mostly up to 60.5 µM
Summary of the method: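 Fluorogenic assay using human spleen homogenate (1 ug) as enzyme source with 1 mM 4-methylumbelliferyl-alpha-D-glucopyranoside, pH 5.0 citrate buffer, 40 min at 37 C. 4-MU read (Ex 365/Em 440) after NaOH/glycine stop; AC50 from Hill fits.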
Potency is the fitted concentration of half-maximal effect.

| Compound | Potency |
| --- | --- |
| O=NOc1ccc(/C=C/c2nccc3c2[nH]c2ccccc23)cc1 | inactive |
| CCCn1c(N)c(CC)c(=O)[nH]c1=O | inactive |
| CC(=O)c1ccc(N2CCN(S(=O)(=O)c3ccc4c(c3)CCCN4C(C)=O)CC2)cc1 | inactive |
| Cc1cccc(-n2c(N)cc(=O)[nH]c2=S)c1 | inactive |
| CCc1sc(-c2cc3cc(Cl)ccc3oc2=O)nc1-c1ccccc1 | inactive |
| O=c1oc2ccc(Cl)cc2cc1-c1nc2c(s1)CCCC2 | inactive |
| O=C(NN=C1c2ccccc2-c2ccccc21)c1cccc(S(=O)(=O)N2CCOCC2)c1 | inactive |
| CC(C)(C)OC(=O)NCCCC[C@H](NC(=O)c1nc[nH]c1C(=O)NCc1ccccc1)C(=O)OC(C)(C)C | inactive |
| CCCCn1c(N)c(NCC)c(=O)[nH]c1=O | inactive |
| Cc1ccc(-c2nc(-c3cc4cc(Cl)ccc4oc3=O)sc2C)cc1 | inactive |
| CCCN1CNc2c(c(=O)[nH]c(=S)n2CCc2ccc(OC)cc2)C1 | 14.1 µM (active) |
| CCCN1CNc2c(c(=O)[nH]c(=S)n2CCc2cc(C)ccc2C)C1 | 8.91 µM (active) |
| CCCN1CNc2c(c(=O)[nH]c(=S)n2CCc2ccccc2OC)C1 | 44.7 µM (active) |
| CCN(CC)c1ccc(/C=N/NC(=O)C(O)c2ccccc2)cc1 (stereo not drawn) | inactive |
| CCCN1CNc2c(c(=O)[nH]c(=S)n2CCc2ccc(C)cc2C)C1 | 39.8 µM (active) |
| Clc1ccc(Nc2ncnc3ccc(Br)cc23)cc1 | inactive |
| COc1ccc(CCn2c(=S)[nH]c(=O)c3c(C)cc(C)nc32)cc1OC | inactive |
| COc1ccc(C#Cc2cnc(Cl)c3cncnc23)cc1OC | inactive |
